PubChem BioAssay AID588342 (National Center for Advancing Translational Sciences (NCATS), 2011)
In all, about 360,000 compounds went through this assay and about 25,000 (6.9%) were called active. Inconclusive results (about 9%) are left out. The full list was thinned out, with actives kept by preference. Values without a mark were called inactive. Calls follow the shape of the dose curve; as a rule, active = well fitted inhibition curve with a large enough effect; inconclusive = small, poorly fitted or top-dose-only effect; inactive = flat fitted curve, though single readings scatter.

Molecular target: Luciferin 4-monooxygenase (Photinus pyralis) (UniProt P08659)
Test: qHTS profiling assay for firefly luciferase inhibitor/activator using purifed enzyme and Km concentrations of substrates (counterscreen for miR-21 project); also: nearly all actives have a fitted effect of over 55% in size;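 as to activity change, negative = inhibition: plate controls were vehicle for no effect and reference inhibitor for full effect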
Settings: purified FLuc, luminescence inhibition; series mostly up to 57.5 µM; activity change, negative = inhibition: at the top concentration
Method in brief: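 Biochemical qHTS of compounds, final roughly 60 µM downward over six points, against 10 nM purified firefly luciferase using Km concentrations of substrates (10 uM D-luciferin, 10 uM ATP) in Tris acetate pH 7.5 buffer; luminescence output.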
Potency is read from the fitted curve at half-maximal effect.

Luciferin 4-monooxygenase (Photinus pyralis), sequence (P08659 whole entry, looked up): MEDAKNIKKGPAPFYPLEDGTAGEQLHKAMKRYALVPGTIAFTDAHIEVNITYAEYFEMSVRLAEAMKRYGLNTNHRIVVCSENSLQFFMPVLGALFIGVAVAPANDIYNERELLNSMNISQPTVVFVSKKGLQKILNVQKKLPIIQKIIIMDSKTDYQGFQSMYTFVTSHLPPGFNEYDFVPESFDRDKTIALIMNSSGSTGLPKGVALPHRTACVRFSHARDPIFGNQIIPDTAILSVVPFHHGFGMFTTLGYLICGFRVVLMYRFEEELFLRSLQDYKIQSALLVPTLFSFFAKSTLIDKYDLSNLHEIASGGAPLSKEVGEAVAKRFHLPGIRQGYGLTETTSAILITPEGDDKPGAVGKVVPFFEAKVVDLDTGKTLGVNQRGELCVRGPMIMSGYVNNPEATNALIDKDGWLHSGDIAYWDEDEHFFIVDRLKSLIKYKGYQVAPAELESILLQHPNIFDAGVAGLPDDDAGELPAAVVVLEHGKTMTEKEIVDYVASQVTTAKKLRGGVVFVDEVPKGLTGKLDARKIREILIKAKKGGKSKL

Structure (SMILES)	activity change, negative = inhibition	Potency
COc1ccc([N+](=O)[O-])cc1NC(=O)c1ccc(N(Cc2ccccc2C)S(C)(=O)=O)cc1	–	inactive
CC(=O)Nc1ccc(Oc2ccc3c(c2)C(=O)NC3=O)cc1	-3.16%	–
O=C(NCc1ccco1)c1nn2cccnc2c1Cl	-9.49%	–
COc1ccc(C(CC(=O)c2ccccc2)S(=O)(=O)c2ccccc2)cc1 (stereo unspecified)	–	0.478 µM (active)
CC(C)(C)OC(=O)N[C@H](C(=O)OC(C)(C)C)c1ccc(Br)cc1	4.47%	–
COC(=O)c1cc(OC)ccc1-c1ccc(OC)cc1	0.668%	–
CCOC(=O)c1sc(NC(=O)CSc2n[nH]c(CC)n2)nc1C	-0.887%	–
CCc1ccc(NC(=O)N2CCN(c3ccccc3)CC2)cc1	-19.9%	–
COc1ccc(NC(=O)N2CCCn3nc(C)cc32)cc1OC	-4.67%	–
CC(=O)Nc1ccc(NC(=O)c2cc3sccc3n2Cc2ccc(F)cc2)cc1	-7.58%	–
O=C(c1ccccc1)N1CCC(CC2CC(c3ccc(Cl)cc3)=NO2)(C(=O)NCC2CCCCC2)CC1 (stereo unspecified)	-0.0551%	–
COc1ccc(C=C(C#N)C#N)c(CSc2ccccn2)c1	2.03%	–
CC(=O)Nc1cccc(NC(=O)CSc2nccn2Cc2ccc3c(c2)OCO3)c1	-7.66%	–
CCCc1nc2ccccc2c(=O)n1/N=C/c1ccc(O)c(O)c1	1.87%	–
CC1CC(C)CN(CCCNC(=O)c2csc3c2CCCCC3)C1 (stereo unspecified)	0.607%	–
CN(C)c1nc(NN)nc(Nc2ccc(F)cc2)n1	2.45%	–
O=C(COc1ccccc1Cl)Nc1ccccc1C(=O)NC1CC1	-17.7%	–
Cc1sc2ncnc(Sc3nc4ccccc4s3)c2c1C	-17.6%	–
CCCc1nnc(NC(=O)c2cccs2)s1	–	16.9 µM (active)
COC(=O)Cc1ccc(OCC(=O)NC2CCCC2)cc1	2.01%	–
COc1ccc([C@H]2CC(=O)C=C(c3ccc(C)cc3)C2)cc1	-13.8%	–
Oc1ccc(/C=N/N(Cc2ccccc2)c2ccccc2)cc1	-17.6%	–

Structure (SMILES)	activity change, negative = inhibition	Potency
Cc1ccccc1C(=O)Nc1nnc(S(=O)(=O)N(C)c2ccc(Cl)cc2)s1	-8.25%	–
Cc1cc(=O)oc2ccc(OCC(=O)O)cc12	5.63%	–
Cc1ccc(O)c(NC(=O)COc2cc(C)ccc2C)c1	-4.48%	–
CN(C)c1ccnc2sc(C(=O)c3ccccc3)c(N)c12	–	5.36 µM (active)
CCNC(=O)c1cccc(NC(=O)C2CC(=O)N(CCc3ccccc3)C2)c1 (stereo unspecified)	-1.73%	–
CCN(CC)CCNc1ncnc2c1cnn2-c1cc(Cl)ccc1C	-3.56%	–
O=C(CSc1nnc(COc2ccc(Cl)cc2)n1Cc1ccco1)N1CCNC1=O	5.23%	–
O=S(=O)(NCCc1nnc2ccc(SCc3ccc(Cl)cc3Cl)nn12)c1ccccc1	-3.8%	–
CN(CC(=O)Nc1ccc(F)c(F)c1F)C(=O)C1CC(=O)N(C2CCCC2)C1 (stereo unspecified)	5.16%	–
COc1cccc(NC(=O)N2CCCC2C(=O)NC2CCCCC2)c1 (stereo unspecified)	0.664%	–
O=c1ccc2c(-c3ccccc3S(=O)(=O)O)c3ccc(O)c(O)c3oc-2c1O	–	13.5 µM (active)
COc1ccc(NC(=O)c2ccco2)cc1NC(=O)COc1ccc(C)c(C)c1	-0.508%	–
COc1ccccc1/C=C/C(=O)NC(=S)N1CCOCC1	–	12 µM (active)
COc1ccc(C(=O)C2CCCN(S(=O)(=O)c3cccc(C)c3)C2)c(C)c1 (stereo unspecified)	5.75%	–
Cc1ccccc1C(=O)N1CCC(C(=O)Nc2ccc(S(=O)(=O)N(C)C(C)C)cc2)CC1	-2.3%	–
COc1ccc2oc(C(=O)NCc3ccco3)c(C)c2c1	–	16.9 µM (active)
COc1ccccc1C(=O)Nc1ccc(C)c(S(=O)(=O)N2CCCCC2)c1	-15.8%	–
CCc1ccccc1NC(=O)Cn1c(=O)n(-c2cccc(C)c2)c(=O)c2c1c1cc(OC)ccc1n2C	-1.17%	–
COc1ccc(-c2nc3ccccc3s2)cc1NC(=O)COc1ccccc1C	0.496%	–
Cc1cccc(C(=O)Nc2ccc(CC(=O)O)cc2)c1	–	9.53 µM (active)
COc1ccc(NC(=O)COCc2cc(-c3ccco3)on2)cc1	-10.2%	–
COc1ccc2nc(/N=C(\N)NC(=O)Nc3ccccc3)nc(C)c2c1	–	26.9 µM (active)

Structure (SMILES)	activity change, negative = inhibition	Potency
COc1ccc2c(c1)c(N1CCCC1=O)c(C(=O)Nc1ccccc1C(F)(F)F)n2C	-1.46%	–
CC(=O)c1cccc(S(=O)(=O)N2CCC(n3nnc4cc(F)ccc43)CC2)c1	1.11%	–
O=Cc1ccc(Oc2cccc(C(F)(F)F)c2)nc1	-3.32%	–
CCCCN(C(=O)c1nn(C)c(=O)c2ccccc12)c1c(N)n(CCC)c(=O)[nH]c1=O	0.567%	–
Cc1ccc(C)c(N2CCN(C(=O)CCc3c(C)nc4c(c3C)c(=O)n(C)c(=O)n4C)CC2)c1	2.81%	–
COc1ccccc1OCC(=O)Nc1nnc2n1CCS2	-1.03%	–
CCc1ccc(CNC(=O)CCc2nc(-c3cccs3)no2)cc1	1.93%	–
CCCSc1nc2sc3c(c2c(=O)n1-c1cccc(Br)c1)CC(C)(C)OC3	0.901%	–
COC(=O)c1ccccc1NS(=O)(=O)c1ccc2[nH]c(=O)[nH]c2c1	-2.28%	–
COc1cccc(N2CCN(C(=O)CCCCCn3c(=O)[nH]c4ccccc4c3=O)CC2)c1	5.13%	–
CCOc1ccccc1-c1cc(C(=O)N2CCOCC2)c2ccccc2n1	0.51%	–
Cc1ccc(-n2c(C)cc(C(=O)CSc3nnc4ccccn34)c2C)cc1	–	2.13 µM (active)
c1ccc(-c2csc(N3CCc4ccccc4C3)n2)cc1	–	12 µM (active)
CN(C)/N=C/c1cn(-c2ccccc2)nc1-c1cccnc1	-19.8%	–
CC(/C=C/c1ccco1)=N/NC(=O)C1COc2ccccc2O1 (stereo unspecified)	-20.5%	–
CCOc1ccccc1/C=N/Nc1nc2ccccc2o1	-1.3%	–
CCN(C(=O)CSc1nc(N)cc(=O)[nH]1)C1CCS(=O)(=O)C1 (stereo unspecified)	-2.15%	–
CCCC(=O)Nc1cccc(-c2cn3ccsc3n2)c1	–	21.3 µM (active)
NS(=O)(=O)c1ccc(NC(=S)N2CCCC2)cc1	-1.04%	–
CN(C)c1cccc(C(=O)Nc2nc3ccc(S(=O)(=O)NC(C)(C)C)cc3s2)c1	-12.4%	–
CCOc1cc(C2C(C(=O)Nc3ccc(OC)cc3)=C(C)Nc3nc(SC)nn32)ccc1O (stereo unspecified)	-0.395%	–
COc1cccc(CNC(=O)C(NS(=O)(=O)c2ccc3nc(C)sc3c2)C(C)C)c1 (stereo unspecified)	-1.94%	–

Structure (SMILES)	activity change, negative = inhibition	Potency
Cc1ccc(-c2nnc(SCc3ccccc3C)o2)cc1	–	10.7 µM (active)
Cc1cc(NC(=O)CSc2nc3ccccc3n2CC(C)C)no1	-16.7%	–
COc1cc(/C=N/O)ccc1OCc1ccc([N+](=O)[O-])cc1	–	2.69 µM (active)
Fc1cccc(Cc2noc(CN3CCN(c4cnccn4)CC3)n2)c1	2.61%	–
Cc1nn2c(=O)cc(COC(=O)c3cccc(NC(=O)COc4ccccc4Cl)c3)nc2s1	–	3.01 µM (active)
O=C(CSc1nc(=O)n2ccccc2n1)Nc1ccc2c(c1)OCCO2	-14.3%	–
CCCOC(=O)Nc1ccccc1C(N)=O	3.69%	–
CCO[C@H]1OC(C(=O)Nc2ccccc2)=C[C@@H](C2CC2)[C@@H]1CCCO	-2.36%	–
CCCN(CCC)CCNC(=O)c1ccc2c(c1)NC(=O)C(CS(=O)(=O)Cc1cccc(Br)c1)N2 (stereo unspecified)	-2.74%	–
Cc1ccccc1C(=O)N(Cc1ccc(N(C)C)cc1)CC1CCCO1 (stereo unspecified)	0.652%	–
O=S(=O)(c1ccc(Br)cc1)c1nnn2c1nc(N1CCOCC1)c1sccc12	4.66%	–
COc1ccc(NC2CCCN(C(=O)c3ccncc3)C2)cc1 (stereo unspecified)	0.516%	–
O=C(NCc1ccccn1)c1cc(-c2ccccc2Cl)on1	–	10.7 µM (active)
O=C(Nc1nc2ccc([N+](=O)[O-])cc2s1)c1ccncc1	–	1.07 µM (active)
Cc1cccc(NC(=O)CSc2nnc(CNC(=O)c3cccc(C)c3)n2-c2ccccc2)c1	-10.2%	–
COc1ccc(CCNC(=O)Cn2c(=O)cc(C(F)(F)F)c3c(C)nn(C)c32)c(OC)c1	7.08%	–
Cn1cc(S(=O)(=O)Nc2ccc(Cl)cc2Cl)c(=O)n(C)c1=O	-3.16%	–
CC(C)c1ccc(NC(=O)Cn2ncc3ccccc32)cc1	–	10.7 µM (active)
C/C(=N/NC(=O)C1COc2ccccc2O1)c1ccco1 (stereo unspecified)	2.51%	–
Nc1ccc2nn(-c3ccc(Cl)cc3)nc2c1	–	0.757 µM (active)
Cc1cc(C)cc(NC(=S)NCCc2c[nH]c3ccccc23)c1	-0.441%	–
C=C1CCC(N(O)c2cc(C)on2)C(=C)CCC2C1CC2(C)C (stereo unspecified)	-0.208%	–

Structure (SMILES)	activity change, negative = inhibition	Potency
Cc1ccc(-c2cnc(NCc3ccc(C(C)C)cc3)n2C)cc1	-8.87%	–
COc1ccc(S(=O)(=O)NCC(c2ccc(N(C)C)cc2)N2CCCC2)cc1 (stereo unspecified)	-3.23%	–
O=C(CCNC(=O)c1ccc(Br)cc1)Nc1cccc(S(=O)(=O)N2CCCCC2)c1	-4.3%	–
O=C(Nc1n[nH]c(C(F)(F)F)n1)c1cccs1	2.94%	–
COc1ccc(Cl)cc1NC(=O)CSc1nc(=O)[nH]c2c1CCCC2	-11.4%	–
CNC(=O)CN1C(=O)c2cccnc2Sc2ccccc21	-6.05%	–
CCOC(=O)c1cccc(NC(=O)c2cc(S(=O)(=O)N3CCCC(C)C3)cn2C)c1 (stereo unspecified)	4.78%	–
CCN(CCCNC(=O)Cn1ncc2c3ccccc3n(C)c2c1=O)Cc1ccccc1	-13.7%	–
Cc1ccc(Nc2nc(CSc3nnc(-c4ccncc4)n3-c3ccccc3C)cs2)cc1	–	21.3 µM (active)
COc1cccc(N=C2SC(C(=O)Nc3cccc(Cl)c3)CC(=O)N2C)c1 (stereo unspecified)	-13.3%	–
O=CN1CCN(C(=O)c2ccc3c(c2)OCO3)CC1	-6.7%	–
O=C(Nc1nnc(CCc2ccccc2)s1)C1CCCO1 (stereo unspecified)	-2.69%	–
CCOC(=O)C1CCN(c2ccc(C(=O)O)cc2[N+](=O)[O-])CC1	4.31%	–
Nc1[nH][nH]c(=O)c1N=Nc1ccc2c(c1)OCO2	–	13.5 µM (active)
CN(C(=O)c1ccc2c(c1)N(Cc1cccc(Cl)c1)C(=O)c1ccccc1S2=O)C1CCCCC1 (stereo unspecified)	-10.7%	–
Cc1ccc(Nc2nc(-c3sc(NC(=O)c4ccccc4)nc3C)cs2)cc1	–	12 µM (active)
Cc1cc(C)cc(NC(=O)Cc2csc(C)n2)c1	-10.2%	–
Cc1ccc(C2(C)NC(=O)N(CC(=O)Nc3ccccc3C(=O)N3CCCCC3)C2=O)cc1 (stereo unspecified)	0.472%	–
